Test results reported in the supplement of paper PMC10849652.
Targets with a hit are over-represented here; the source holds about 7,900 in all. About 0.6% of all pairs of compound and target were hits.

Columns and labels:
Assay in all cases: log2 fold change, soluble protein after heating vs DMSO (PISA); higher = thermal stabilisation; K562 cells, 10 uM, 30 min; active = over 0.2 and 3.5 SD of the protein, either way, in both replicates (recomputed)
[1] = compound: CS(=O)(=O)c1ccc(-c2cnc(N)c(C(=O)Nc3ccccc3)n2)cc1
How it was run: (§1)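 K562 cells at 2×10^6 cells/mL were exposed to 10 μM compound for 30 min, then aliquots were heated for 3 min across 48°C-58°C, pooled, and extracted in PBS containing 0.5% NP-40 at 4°C. The supernatant after 21,000xg for 90 min was taken as soluble protein and measured by TMTpro 16plex LC-MS/MS with channel sums equalised. Thermal stability is reported relative to control samples, with values from duplicates. Fold changes are given on a log2 scale.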

crizotinib = compound: C[C@@H](Oc1cc(-c2cnn(C3CCNCC3)c2)cnc1N)c1c(Cl)ccc(F)c1Cl [crizotinib]
How it was run: as §1

[2] = compound: C[C@@H]1COCCN1C2=NC(=NC(=C2)C3(CC3)S(=O)(=O)C)C4=C5C=CNC5=CC=C4
How it was run: as §1

[3] = compound: C[C@H](C1=CC=C(C=C1)C(=O)NC2=C3C=CNC3=NC=C2)N
How it was run: as §1

duvelisib = compound: C[C@H](Nc1ncnc2nc[nH]c12)c1cc2cccc(Cl)c2c(=O)n1-c1ccccc1 [duvelisib]
How it was run: as §1

gandotinib = compound: Cc1cc(Nc2cc(CN3CCOCC3)c3nc(C)c(Cc4ccc(Cl)cc4F)n3n2)n[nH]1 [gandotinib]
How it was run: as §1

tozasertib = compound: Cc1cc(Nc2cc(N3CCN(C)CC3)nc(Sc3ccc(NC(=O)C4CC4)cc3)n2)n[nH]1 [tozasertib]
How it was run: as §1

[4] = compound: Cc1cc(SCc2sc(-c3ccc(C(F)(F)F)cc3)nc2C)ccc1OCC(=O)O
How it was run: as §1

doramapimod = compound: Cc1ccc(-n2nc(C(C)(C)C)cc2NC(=O)Nc2ccc(OCCN3CCOCC3)c3ccccc23)cc1 [doramapimod]
How it was run: as §1

ispinesib = compound: Cc1ccc(C(=O)N(CCCN)[C@@H](c2nc3cc(Cl)ccc3c(=O)n2Cc2ccccc2)C(C)C)cc1 [ispinesib]
How it was run: as §1

bafetinib = compound: Cc1ccc(NC(=O)c2ccc(CN3CC[C@H](N(C)C)C3)c(C(F)(F)F)c2)cc1Nc1nccc(-c2cncnc2)n1 [bafetinib]
How it was run: as §1

[5] = compound: Cc1cccc(CC(=O)N2CCc3c2ccc(-c2cn(C)c4ncnc(N)c24)c3F)n1
How it was run: as §1

nilotinib = compound: Cc1cn(-c2cc(NC(=O)c3ccc(C)c(Nc4nccc(-c5cccnc5)n4)c3)cc(C(F)(F)F)c2)cn1 [nilotinib]
How it was run: as §1

[6] = compound: Cc1nc(Nc2n[nH]c3c2CN(C(=O)N[C@H](CN(C)C)c2ccccc2)C3(C)C)c2sccc2n1
How it was run: as §1

dasatinib = compound: Cc1nc(Nc2ncc(C(=O)Nc3c(C)cccc3Cl)s2)cc(N2CCN(CCO)CC2)n1 [dasatinib]
How it was run: as §1

[7] = compound: Cc1ncc(-c2ccnc(Nc3ccc(S(C)(=O)=O)cc3)n2)n1C(C)C
How it was run: as §1

[8] = compound: Cn1cc(-c2ccc3c(c2)CCN3C(=O)Cc2cccc(C(F)(F)F)c2)c2c(N)ncnc21
How it was run: as §1

[9] = compound: Cn1cc(-c2ccc3nnc(C(F)(F)c4ccc5ncccc5c4)n3n2)cn1
How it was run: as §1

tipifarnib = compound: Cn1cncc1[C@@](N)(c1ccc(Cl)cc1)c1ccc2c(c1)c(-c1cccc(Cl)c1)cc(=O)n2C [tipifarnib]
How it was run: as §1

mubritinib = compound: FC(F)(F)c1ccc(/C=C/c2nc(COc3ccc(CCCCn4ccnn4)cc3)co2)cc1 [mubritinib]
How it was run: as §1

Measured: log2 fold change

ATP13A3 (UniProt Q9H7F0)
inactive: [1] 0.076 | crizotinib -0.251 | [2] -0.037 | [3] 0.056 | duvelisib 0.09 | gandotinib 0 | tozasertib -0.118 | [4] -0.043 | doramapimod 0.045 | ispinesib -0.251 | bafetinib -0.067 | [5] 0.116 | nilotinib -0.015 | [6] -0.06 | dasatinib 0.008 | [7] 0.024 | [8] -0.099 | [9] 0.002 | tipifarnib 0.098 | mubritinib -0.049

ATP12A isoform 2 (UniProt P54707)
inactive: [1] 0.02 | crizotinib 0.162 | [2] 0.138 | [3] -0.087 | duvelisib 0.067 | gandotinib -0.047 | tozasertib -0.027 | [4] -0.056 | doramapimod -0.004 | ispinesib 0.137 | bafetinib 0.026 | [5] 0.011 | nilotinib 0.02 | [6] -0.007 | dasatinib 0.022 | [7] 0.007 | [8] 0.066 | [9] 0.04 | tipifarnib 0.016 | mubritinib 0.018

AHSA1 (UniProt O95433)
inactive: [1] 0.035 | crizotinib 0.034 | [2] 0.058 | [3] -0.026 | duvelisib 0.027 | gandotinib -0.077 | tozasertib 0.015 | [4] 0.023 | doramapimod -0.029 | ispinesib -0.003 | bafetinib -0.059 | [5] 0.013 | nilotinib -0.052 | [6] -0.035 | dasatinib -0.096 | [7] -0.018 | [8] 0.065 | [9] 0.009 | tipifarnib -0.056 | mubritinib 0.038

BAP1 (UniProt Q92560)
UniProt Q92560, sequence (Q92560 whole entry, looked up): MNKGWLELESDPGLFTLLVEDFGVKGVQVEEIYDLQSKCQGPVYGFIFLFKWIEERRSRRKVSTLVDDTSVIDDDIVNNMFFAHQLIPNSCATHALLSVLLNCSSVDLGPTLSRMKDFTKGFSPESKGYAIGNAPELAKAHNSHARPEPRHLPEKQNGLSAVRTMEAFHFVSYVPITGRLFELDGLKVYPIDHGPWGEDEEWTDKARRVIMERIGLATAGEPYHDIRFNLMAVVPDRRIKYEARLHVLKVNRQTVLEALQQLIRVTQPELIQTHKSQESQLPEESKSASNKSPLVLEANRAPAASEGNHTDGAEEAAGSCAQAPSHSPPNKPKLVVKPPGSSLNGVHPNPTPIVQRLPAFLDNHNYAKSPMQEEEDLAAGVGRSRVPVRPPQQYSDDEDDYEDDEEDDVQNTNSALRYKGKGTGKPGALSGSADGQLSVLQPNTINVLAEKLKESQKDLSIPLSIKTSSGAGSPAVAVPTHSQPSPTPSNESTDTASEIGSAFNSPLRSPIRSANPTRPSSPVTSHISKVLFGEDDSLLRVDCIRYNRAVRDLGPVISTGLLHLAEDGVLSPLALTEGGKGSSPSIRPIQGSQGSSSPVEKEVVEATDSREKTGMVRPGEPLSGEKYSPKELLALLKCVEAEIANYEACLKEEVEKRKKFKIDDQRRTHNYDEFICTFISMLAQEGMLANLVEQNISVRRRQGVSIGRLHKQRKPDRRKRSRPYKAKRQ
inactive: [1] 0.07 | crizotinib -0.078 | [2] 0 | [3] 0.126 | duvelisib -0.089 | gandotinib 0.076 | tozasertib 0.079 | [4] 0.085 | doramapimod 0.112 | ispinesib -0.043 | bafetinib 0.252 | [5] -0.071 | nilotinib 0.007 | [6] 0.053 | dasatinib -0.031 | [7] 0.006 | [8] -0.086 | [9] -0.064 | tipifarnib 0.076 | mubritinib -0.201

BZW2 (UniProt Q9Y6E2)
UniProt Q9Y6E2, sequence (Q9Y6E2 whole entry, looked up): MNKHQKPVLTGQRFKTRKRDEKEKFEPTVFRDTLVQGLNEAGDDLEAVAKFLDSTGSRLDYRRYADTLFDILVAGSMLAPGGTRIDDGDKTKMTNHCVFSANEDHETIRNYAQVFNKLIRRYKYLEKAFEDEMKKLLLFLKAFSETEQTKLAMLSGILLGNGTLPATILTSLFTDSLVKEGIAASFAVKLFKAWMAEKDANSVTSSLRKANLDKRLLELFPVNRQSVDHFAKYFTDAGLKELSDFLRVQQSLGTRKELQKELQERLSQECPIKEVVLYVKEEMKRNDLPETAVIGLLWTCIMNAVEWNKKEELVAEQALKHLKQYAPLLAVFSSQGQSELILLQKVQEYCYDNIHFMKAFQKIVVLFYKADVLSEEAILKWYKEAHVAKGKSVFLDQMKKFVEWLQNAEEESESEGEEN
inactive: [1] 0.006 | crizotinib -0.146 | [2] 0.096 | [3] -0.037 | duvelisib -0.001 | gandotinib -0.218 | tozasertib 0.011 | [4] 0.047 | doramapimod -0.047 | ispinesib -0.072 | bafetinib -0.021 | [5] 0.073 | nilotinib -0.057 | [6] -0.04 | dasatinib -0.132 | [7] -0.019 | [8] 0.034 | [9] -0.004 | tipifarnib -0.158 | mubritinib 0.095

APOB (UniProt P04114)
inactive: [1] 0.066 | crizotinib -0.443 | [2] 0.083 | [3] -0.203 | duvelisib 0.003 | gandotinib -0.198 | tozasertib -0.085 | [4] 0.007 | doramapimod -0.288 | bafetinib -0.316 | [5] 0.032 | nilotinib -0.132 | [6] 0.013 | dasatinib -0.213 | [7] 0.051 | [8] 0.071 | [9] -0.021 | tipifarnib -0.203 | mubritinib 0.011
active: ispinesib -0.55

BRIX1 (UniProt Q8TDN6)
UniProt Q8TDN6, sequence (Q8TDN6 whole entry, looked up): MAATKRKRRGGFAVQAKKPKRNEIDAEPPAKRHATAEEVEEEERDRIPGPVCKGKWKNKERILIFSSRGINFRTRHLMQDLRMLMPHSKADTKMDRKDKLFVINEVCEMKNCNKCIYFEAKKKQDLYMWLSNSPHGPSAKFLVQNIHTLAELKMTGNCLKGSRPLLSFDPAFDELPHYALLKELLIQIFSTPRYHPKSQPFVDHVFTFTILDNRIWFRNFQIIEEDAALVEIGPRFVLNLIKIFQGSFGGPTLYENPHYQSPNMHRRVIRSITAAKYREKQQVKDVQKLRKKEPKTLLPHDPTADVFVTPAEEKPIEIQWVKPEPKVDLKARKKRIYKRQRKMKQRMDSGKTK
inactive: [1] -0.027 | crizotinib -0.097 | [2] -0.292 | [3] 0.318 | duvelisib -0.117 | gandotinib 0.056 | tozasertib 0.196 | [4] 0.093 | doramapimod 0.288 | ispinesib 0.166 | bafetinib 0.386 | [5] -0.033 | nilotinib 0.085 | [6] -0.077 | dasatinib 0.109 | [7] -0.013 | [8] -0.494 | [9] -0.138 | tipifarnib 0.158 | mubritinib -0.206

ATAD3A isoform 2 (UniProt Q9NVI7)
UniProt Q9NVI7, sequence (Q9NVI7 whole entry, looked up): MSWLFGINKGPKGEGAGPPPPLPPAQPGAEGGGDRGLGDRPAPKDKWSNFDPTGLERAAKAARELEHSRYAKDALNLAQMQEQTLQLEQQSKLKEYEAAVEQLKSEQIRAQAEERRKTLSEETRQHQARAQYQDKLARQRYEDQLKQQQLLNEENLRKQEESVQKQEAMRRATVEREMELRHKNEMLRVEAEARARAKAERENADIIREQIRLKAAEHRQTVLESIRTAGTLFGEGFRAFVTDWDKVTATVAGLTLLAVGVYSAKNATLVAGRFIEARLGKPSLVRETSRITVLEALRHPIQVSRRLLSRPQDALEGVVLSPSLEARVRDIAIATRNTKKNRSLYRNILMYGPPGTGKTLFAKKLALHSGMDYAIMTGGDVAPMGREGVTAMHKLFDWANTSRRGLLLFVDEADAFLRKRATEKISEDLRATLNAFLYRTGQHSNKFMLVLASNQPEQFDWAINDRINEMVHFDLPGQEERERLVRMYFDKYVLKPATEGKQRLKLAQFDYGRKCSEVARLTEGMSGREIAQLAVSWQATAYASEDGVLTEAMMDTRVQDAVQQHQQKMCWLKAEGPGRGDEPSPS
inactive: [1] 0.003 | crizotinib -0.191 | [2] -0.052 | [3] 0.101 | duvelisib -0.083 | gandotinib 0.032 | tozasertib 0.005 | [4] 0.075 | doramapimod 0.057 | bafetinib -0.104 | [5] 0.035 | nilotinib -0.141 | [6] -0.053 | dasatinib -0.094 | [7] 0 | [8] -0.082 | [9] -0.101 | tipifarnib 0.097 | mubritinib -0.215
active: ispinesib -0.348

ADPRHL2 (UniProt Q9NX46)
UniProt Q9NX46, sequence (Q9NX46 whole entry, looked up): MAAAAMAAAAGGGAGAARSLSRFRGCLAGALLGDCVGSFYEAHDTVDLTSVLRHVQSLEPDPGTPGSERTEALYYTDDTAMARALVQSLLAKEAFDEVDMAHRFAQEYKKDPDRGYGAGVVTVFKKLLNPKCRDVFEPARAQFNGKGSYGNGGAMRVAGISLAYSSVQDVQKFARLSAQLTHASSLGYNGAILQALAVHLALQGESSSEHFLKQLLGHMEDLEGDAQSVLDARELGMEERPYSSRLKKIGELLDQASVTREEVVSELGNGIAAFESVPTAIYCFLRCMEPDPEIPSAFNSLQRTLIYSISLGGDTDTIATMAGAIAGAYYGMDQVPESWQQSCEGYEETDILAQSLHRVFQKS
inactive: [1] 0.052 | crizotinib 0.092 | [2] 0.045 | [3] -0.072 | duvelisib 0.17 | gandotinib 0.07 | tozasertib -0.077 | [4] 0.039 | doramapimod -0.017 | bafetinib 0.201 | [5] 0.029 | nilotinib 0.013 | [6] 0.164 | dasatinib -0.034 | [7] 0.124 | [8] 0.082 | [9] 0.052 | tipifarnib -0.159
active: ispinesib 0.303 | mubritinib 0.349

AFDN isoform 5 (UniProt P55196)
UniProt P55196, sequence (P55196 whole entry, looked up): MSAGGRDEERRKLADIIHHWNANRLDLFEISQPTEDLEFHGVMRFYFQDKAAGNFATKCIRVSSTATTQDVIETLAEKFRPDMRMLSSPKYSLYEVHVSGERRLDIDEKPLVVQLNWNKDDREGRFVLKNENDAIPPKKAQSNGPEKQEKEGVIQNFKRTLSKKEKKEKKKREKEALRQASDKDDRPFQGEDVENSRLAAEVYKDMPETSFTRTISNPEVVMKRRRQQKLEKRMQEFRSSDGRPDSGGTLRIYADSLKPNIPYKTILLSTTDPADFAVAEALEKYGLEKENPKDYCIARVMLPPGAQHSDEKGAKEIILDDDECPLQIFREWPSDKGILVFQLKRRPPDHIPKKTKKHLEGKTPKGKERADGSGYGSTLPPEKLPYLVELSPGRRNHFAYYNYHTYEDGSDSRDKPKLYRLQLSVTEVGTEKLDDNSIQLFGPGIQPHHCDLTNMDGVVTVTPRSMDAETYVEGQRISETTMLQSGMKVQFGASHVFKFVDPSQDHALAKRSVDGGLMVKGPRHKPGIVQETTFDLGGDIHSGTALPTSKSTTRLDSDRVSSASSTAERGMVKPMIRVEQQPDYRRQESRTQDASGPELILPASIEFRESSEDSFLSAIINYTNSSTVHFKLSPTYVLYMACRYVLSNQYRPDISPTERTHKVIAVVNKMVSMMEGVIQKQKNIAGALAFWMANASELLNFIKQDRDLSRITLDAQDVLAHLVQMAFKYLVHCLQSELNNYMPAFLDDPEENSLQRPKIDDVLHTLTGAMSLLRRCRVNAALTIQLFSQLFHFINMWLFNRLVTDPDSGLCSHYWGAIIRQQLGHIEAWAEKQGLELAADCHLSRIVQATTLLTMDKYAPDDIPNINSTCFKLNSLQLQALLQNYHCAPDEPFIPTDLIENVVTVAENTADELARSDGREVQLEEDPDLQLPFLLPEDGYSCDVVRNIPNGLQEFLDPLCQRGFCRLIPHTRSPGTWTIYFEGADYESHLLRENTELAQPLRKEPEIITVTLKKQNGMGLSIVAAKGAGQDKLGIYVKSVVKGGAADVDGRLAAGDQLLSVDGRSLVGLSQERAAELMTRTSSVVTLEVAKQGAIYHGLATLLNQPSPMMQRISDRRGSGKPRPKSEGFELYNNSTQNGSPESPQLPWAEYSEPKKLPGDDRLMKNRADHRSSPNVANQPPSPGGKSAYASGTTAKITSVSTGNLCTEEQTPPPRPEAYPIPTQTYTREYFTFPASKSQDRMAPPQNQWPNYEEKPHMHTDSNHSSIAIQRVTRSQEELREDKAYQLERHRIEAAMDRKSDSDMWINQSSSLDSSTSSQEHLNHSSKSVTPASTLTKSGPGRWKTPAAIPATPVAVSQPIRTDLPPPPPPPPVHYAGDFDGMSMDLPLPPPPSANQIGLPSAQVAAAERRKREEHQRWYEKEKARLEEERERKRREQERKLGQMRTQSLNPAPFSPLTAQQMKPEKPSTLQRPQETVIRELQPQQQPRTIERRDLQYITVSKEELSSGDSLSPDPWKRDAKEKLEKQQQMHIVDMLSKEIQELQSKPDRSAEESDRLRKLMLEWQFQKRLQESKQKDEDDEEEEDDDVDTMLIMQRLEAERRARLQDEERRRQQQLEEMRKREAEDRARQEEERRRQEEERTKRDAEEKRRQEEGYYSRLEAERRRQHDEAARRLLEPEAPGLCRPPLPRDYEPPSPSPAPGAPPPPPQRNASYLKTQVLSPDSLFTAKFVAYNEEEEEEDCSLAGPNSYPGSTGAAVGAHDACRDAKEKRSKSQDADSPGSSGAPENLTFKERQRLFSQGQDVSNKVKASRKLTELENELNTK
inactive: [1] 0.027 | crizotinib -0.154 | [2] 0.04 | [3] -0.094 | duvelisib -0.016 | gandotinib -0.159 | tozasertib -0.029 | [4] 0.063 | doramapimod 0.009 | ispinesib -0.002 | bafetinib -0.012 | [5] 0.035 | nilotinib -0.06 | [6] -0.135 | dasatinib -0.16 | [7] -0.06 | [8] 0.044 | [9] -0.008 | tipifarnib -0.045 | mubritinib 0.054

ATG9A (UniProt Q7Z3C6)
active: ispinesib -0.239
inactive: [1] 0.074 | crizotinib -0.11 | [2] 0.036 | [3] 0.036 | duvelisib 0.042 | gandotinib -0.062 | tozasertib 0.012 | [4] 0.069 | doramapimod -0.016 | bafetinib -0.048 | [5] -0.013 | nilotinib -0.04 | [6] -0.108 | dasatinib -0.046 | [7] -0.014 | [8] 0.06 | [9] -0.022 | tipifarnib 0.168 | mubritinib 0.042

ARL2BP (UniProt Q9Y2Y0)
UniProt Q9Y2Y0, sequence (Q9Y2Y0 whole entry, looked up): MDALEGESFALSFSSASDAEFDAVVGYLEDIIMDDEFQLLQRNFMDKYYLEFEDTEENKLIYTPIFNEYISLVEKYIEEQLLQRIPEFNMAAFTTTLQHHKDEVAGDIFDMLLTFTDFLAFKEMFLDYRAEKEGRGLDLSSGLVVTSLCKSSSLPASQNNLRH
inactive: [1] 0.077 | crizotinib -0.128 | [2] -0.017 | [3] -0.038 | duvelisib -0.004 | gandotinib -0.166 | tozasertib 0.006 | [4] 0.044 | doramapimod 0.101 | ispinesib -0.042 | bafetinib 0.001 | [5] 0 | nilotinib -0.078 | [6] -0.086 | dasatinib -0.069 | [7] -0.103 | [8] 0.125 | [9] 0.011 | tipifarnib -0.091 | mubritinib -0.027

ABCC5 (UniProt O15440)
active: [6] -0.219
inactive: [1] 0.045 | crizotinib -0.011 | [2] 0.031 | [3] 0.088 | duvelisib 0.037 | gandotinib -0.05 | tozasertib -0.023 | [4] -0.011 | doramapimod -0.023 | ispinesib -0.071 | bafetinib -0.027 | [5] 0.068 | nilotinib -0.21 | dasatinib -0.035 | [7] -0.015 | [8] 0.017 | [9] 0.053 | tipifarnib -0.009 | mubritinib 0.124

ACSM3 (UniProt Q53FZ2)
UniProt Q53FZ2, sequence (Q53FZ2 whole entry, looked up): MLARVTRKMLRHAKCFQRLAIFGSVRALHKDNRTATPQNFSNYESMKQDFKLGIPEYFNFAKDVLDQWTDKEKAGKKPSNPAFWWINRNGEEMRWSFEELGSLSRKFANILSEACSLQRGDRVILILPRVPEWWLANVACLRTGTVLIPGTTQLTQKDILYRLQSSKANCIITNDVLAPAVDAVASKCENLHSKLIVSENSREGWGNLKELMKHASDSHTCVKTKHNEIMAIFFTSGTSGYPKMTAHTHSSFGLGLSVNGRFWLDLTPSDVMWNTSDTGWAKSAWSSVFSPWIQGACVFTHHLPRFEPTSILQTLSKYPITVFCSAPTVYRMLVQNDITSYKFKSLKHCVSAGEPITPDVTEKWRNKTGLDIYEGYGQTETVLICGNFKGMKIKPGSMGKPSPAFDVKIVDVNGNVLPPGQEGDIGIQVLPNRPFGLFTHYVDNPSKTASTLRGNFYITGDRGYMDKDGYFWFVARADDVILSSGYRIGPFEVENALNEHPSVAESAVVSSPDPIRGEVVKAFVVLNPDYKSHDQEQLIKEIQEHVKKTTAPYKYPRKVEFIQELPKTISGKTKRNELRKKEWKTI
inactive: [1] -0.001 | crizotinib -0.002 | [2] 0.027 | [3] -0.095 | duvelisib -0.131 | gandotinib -0.037 | tozasertib -0.001 | [4] 0.049 | doramapimod 0.023 | ispinesib 0.226 | bafetinib 0.009 | [5] -0.061 | nilotinib -0.015 | [6] 0.002 | dasatinib -0.185 | [7] 0.028 | [8] 0.012 | [9] 0.128 | tipifarnib 0.002
active: mubritinib -0.343

ATL2 (UniProt Q8NHH9)
inactive: [1] 0.078 | crizotinib -0.031 | [2] -0.003 | [3] -0.014 | duvelisib 0.052 | gandotinib -0.035 | tozasertib -0.062 | [4] 0.056 | doramapimod -0.018 | bafetinib 0.026 | [5] 0.034 | nilotinib 0.081 | [6] -0.008 | dasatinib -0.129 | [7] 0.031 | [8] 0.083 | [9] 0.18 | tipifarnib -0.014 | mubritinib 0.104
active: ispinesib 0.376

ATP6AP1 (UniProt Q15904)
inactive: [1] -0.006 | crizotinib -0.134 | [2] -0.161 | [3] 0.146 | duvelisib -0.056 | gandotinib -0.03 | tozasertib 0.028 | [4] 0.055 | doramapimod 0.045 | bafetinib -0.052 | [5] 0.025 | nilotinib 0.024 | [6] -0.041 | dasatinib 0.016 | [7] -0.041 | [8] -0.081 | [9] -0.064 | tipifarnib 0.011 | mubritinib -0.051
active: ispinesib -0.317
